# Reference: the supplement of paper PMC10849652
# Of roughly 8,800 targets only a part is listed; those with a hit were picked by preference. About 0.5% of all pairs of compound and target were hits. Values without a mark were called inactive.
# Compound: CC1=C2C(=CC=C1)N=C(N(C2=O)C3=CC=CC=C3C)CN4C=NC5=C(N=CN=C54)N
# Assay: log2 fold change, soluble protein after heating vs DMSO (PISA); higher = thermal stabilisation; K562 lysate, 10 uM; active = over 0.2 and 3.5 SD of the protein, either way, in both replicates (recomputed)
# How it was run: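 Thermal stability, expressed as log-two fold change relative to solvent controls, is given from duplicates. Crude K562 extract in PBS pH 7.4 with 1 mM MgCl2, at 1 mg/mL protein, was treated with 10 μM compound for 30 min and heated in aliquots for 3 min across 48°C-58°C. After pooling, adjustment to 0.5% NP-40 at 4°C and centrifugation at 21,000xg for 90 min, supernatant protein was measured by TMTpro 16plex LC-MS/MS with channel sums equalised.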
# Sequence of UniProt Q00536 (Q00536 whole entry, looked up): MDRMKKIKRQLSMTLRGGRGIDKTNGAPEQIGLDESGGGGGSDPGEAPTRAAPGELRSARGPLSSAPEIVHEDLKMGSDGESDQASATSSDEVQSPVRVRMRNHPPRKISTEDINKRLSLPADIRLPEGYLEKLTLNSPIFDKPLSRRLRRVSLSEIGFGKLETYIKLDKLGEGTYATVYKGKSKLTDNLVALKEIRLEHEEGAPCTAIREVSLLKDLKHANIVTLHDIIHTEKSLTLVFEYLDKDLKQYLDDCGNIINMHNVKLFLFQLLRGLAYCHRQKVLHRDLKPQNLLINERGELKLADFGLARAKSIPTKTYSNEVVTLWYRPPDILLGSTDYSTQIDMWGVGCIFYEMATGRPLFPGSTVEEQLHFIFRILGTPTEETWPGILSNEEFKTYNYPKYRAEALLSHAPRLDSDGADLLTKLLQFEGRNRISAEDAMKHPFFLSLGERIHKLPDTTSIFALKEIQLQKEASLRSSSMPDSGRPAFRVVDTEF
# Sequence of UniProt O95429 (O95429 whole entry, looked up): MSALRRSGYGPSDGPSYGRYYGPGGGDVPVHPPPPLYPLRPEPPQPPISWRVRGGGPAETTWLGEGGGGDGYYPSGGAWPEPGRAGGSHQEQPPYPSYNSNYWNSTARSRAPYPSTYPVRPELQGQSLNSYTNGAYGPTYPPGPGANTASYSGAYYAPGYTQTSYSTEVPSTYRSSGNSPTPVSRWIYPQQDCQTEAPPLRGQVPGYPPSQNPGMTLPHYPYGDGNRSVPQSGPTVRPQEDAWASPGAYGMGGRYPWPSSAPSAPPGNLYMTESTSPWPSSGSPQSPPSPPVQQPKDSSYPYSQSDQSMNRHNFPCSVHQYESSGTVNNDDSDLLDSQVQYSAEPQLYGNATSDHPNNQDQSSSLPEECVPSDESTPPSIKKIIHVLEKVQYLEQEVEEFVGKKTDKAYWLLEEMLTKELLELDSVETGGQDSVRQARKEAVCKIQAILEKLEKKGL
# Sequence of UniProt P15313 (P15313 whole entry, looked up): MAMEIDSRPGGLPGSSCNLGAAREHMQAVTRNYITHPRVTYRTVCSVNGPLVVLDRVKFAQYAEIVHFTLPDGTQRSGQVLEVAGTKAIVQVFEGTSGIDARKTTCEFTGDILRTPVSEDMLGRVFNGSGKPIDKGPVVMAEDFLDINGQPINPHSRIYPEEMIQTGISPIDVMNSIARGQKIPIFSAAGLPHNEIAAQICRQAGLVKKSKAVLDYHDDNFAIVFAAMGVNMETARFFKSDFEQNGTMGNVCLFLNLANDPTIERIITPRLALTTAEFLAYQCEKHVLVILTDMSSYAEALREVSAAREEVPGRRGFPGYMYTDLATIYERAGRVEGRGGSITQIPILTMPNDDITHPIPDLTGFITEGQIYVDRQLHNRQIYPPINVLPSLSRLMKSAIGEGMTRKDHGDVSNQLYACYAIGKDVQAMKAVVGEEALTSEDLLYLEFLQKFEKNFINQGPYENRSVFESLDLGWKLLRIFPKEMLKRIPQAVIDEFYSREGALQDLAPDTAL
# Sequence of UniProt P54132 (P54132 whole entry, looked up): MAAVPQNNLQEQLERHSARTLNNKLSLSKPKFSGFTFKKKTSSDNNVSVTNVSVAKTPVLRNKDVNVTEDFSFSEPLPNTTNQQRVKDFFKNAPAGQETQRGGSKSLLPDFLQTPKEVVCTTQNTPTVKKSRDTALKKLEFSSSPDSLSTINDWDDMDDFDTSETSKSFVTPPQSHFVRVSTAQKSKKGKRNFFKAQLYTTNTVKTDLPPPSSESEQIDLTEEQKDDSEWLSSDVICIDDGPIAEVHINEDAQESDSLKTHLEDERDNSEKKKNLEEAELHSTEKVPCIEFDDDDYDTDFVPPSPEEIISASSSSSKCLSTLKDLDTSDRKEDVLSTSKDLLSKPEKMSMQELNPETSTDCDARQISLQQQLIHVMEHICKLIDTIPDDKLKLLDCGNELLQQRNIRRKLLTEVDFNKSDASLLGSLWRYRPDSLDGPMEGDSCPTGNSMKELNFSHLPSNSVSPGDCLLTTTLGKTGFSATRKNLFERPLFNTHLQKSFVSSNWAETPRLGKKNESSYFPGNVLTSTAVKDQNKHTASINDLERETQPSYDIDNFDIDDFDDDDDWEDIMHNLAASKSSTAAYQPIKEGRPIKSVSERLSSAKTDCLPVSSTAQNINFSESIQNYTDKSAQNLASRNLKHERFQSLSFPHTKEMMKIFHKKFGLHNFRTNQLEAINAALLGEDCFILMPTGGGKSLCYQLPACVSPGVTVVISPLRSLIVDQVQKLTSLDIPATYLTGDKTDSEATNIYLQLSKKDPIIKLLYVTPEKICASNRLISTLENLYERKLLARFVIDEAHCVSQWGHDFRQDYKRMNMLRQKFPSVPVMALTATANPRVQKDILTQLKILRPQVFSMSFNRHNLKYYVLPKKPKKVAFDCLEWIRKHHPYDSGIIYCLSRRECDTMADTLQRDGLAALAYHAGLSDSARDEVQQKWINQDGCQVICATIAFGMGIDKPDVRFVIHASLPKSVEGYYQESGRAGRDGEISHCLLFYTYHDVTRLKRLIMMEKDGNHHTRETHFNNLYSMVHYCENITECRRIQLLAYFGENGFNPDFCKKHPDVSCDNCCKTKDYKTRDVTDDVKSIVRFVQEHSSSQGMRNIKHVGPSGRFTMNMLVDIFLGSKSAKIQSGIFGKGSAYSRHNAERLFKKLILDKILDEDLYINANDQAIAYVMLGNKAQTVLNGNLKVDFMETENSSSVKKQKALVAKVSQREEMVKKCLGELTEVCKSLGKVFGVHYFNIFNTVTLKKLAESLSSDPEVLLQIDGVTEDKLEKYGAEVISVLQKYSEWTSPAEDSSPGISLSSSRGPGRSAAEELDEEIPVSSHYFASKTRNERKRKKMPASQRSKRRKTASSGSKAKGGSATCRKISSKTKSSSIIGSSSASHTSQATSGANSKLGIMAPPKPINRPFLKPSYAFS
# Sequence of UniProt P49069 (P49069 whole entry, looked up): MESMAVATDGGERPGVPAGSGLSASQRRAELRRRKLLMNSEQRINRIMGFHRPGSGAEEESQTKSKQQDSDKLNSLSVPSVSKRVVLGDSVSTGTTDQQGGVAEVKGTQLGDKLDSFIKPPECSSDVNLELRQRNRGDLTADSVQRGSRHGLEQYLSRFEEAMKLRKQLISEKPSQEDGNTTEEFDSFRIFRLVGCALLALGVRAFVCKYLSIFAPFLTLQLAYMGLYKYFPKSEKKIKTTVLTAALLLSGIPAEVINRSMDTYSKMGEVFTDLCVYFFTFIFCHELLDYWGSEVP
# Sequence of UniProt Q6P1S2 (Q6P1S2 whole entry, looked up): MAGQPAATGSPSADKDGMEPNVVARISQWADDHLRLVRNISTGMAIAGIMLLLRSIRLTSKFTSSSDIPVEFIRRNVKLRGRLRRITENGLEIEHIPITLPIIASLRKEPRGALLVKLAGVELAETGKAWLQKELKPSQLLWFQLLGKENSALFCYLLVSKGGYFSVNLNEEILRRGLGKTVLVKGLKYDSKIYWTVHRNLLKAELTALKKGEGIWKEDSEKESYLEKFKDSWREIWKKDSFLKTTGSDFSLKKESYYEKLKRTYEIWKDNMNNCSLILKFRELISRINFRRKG
# Sequence of UniProt O43303 (O43303 whole entry, looked up): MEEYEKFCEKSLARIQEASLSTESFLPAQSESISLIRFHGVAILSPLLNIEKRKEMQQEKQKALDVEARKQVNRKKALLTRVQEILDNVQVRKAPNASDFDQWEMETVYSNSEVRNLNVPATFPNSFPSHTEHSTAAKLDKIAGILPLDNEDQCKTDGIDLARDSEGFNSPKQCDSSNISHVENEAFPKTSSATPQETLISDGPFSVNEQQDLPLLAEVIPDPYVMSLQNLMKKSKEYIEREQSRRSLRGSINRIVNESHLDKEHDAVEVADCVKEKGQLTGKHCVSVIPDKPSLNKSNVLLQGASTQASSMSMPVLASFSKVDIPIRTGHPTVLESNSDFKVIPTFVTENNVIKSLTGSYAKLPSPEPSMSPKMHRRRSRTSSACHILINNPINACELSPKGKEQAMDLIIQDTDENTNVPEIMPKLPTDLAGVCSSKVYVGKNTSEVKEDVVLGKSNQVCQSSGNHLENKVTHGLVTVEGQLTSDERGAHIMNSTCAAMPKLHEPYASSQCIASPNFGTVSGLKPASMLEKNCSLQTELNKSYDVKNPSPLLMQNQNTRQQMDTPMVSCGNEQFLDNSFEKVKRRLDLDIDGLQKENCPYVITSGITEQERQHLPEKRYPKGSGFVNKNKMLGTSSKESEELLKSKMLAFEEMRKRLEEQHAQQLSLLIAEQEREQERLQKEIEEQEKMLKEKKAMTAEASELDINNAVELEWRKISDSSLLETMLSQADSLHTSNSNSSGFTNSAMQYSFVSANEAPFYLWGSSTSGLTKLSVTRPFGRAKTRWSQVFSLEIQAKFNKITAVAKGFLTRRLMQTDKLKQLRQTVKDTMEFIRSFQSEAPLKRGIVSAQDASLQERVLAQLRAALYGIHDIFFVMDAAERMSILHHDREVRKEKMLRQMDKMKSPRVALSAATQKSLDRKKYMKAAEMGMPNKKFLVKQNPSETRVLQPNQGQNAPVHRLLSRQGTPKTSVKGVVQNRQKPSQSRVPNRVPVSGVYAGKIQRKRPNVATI
# Sequence of UniProt Q13825 (Q13825 whole entry, looked up): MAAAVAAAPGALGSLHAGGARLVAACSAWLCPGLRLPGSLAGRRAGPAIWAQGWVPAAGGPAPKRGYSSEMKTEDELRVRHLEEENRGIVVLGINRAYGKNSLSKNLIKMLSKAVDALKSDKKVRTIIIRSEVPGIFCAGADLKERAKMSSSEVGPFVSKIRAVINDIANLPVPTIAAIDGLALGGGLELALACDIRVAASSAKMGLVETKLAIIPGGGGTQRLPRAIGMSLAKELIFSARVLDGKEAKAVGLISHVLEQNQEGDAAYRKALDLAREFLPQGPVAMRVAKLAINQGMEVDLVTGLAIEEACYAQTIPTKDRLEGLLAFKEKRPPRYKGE
# Sequence of UniProt Q15834 (Q15834 whole entry, looked up): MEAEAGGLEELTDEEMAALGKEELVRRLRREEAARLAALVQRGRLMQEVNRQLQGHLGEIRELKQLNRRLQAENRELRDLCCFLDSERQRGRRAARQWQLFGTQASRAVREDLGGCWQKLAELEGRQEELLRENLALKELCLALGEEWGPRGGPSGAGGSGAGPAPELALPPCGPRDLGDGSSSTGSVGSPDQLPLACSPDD
row,Target,log2 fold change
1,C3orf33 (UniProt Q6P1S2),-0.386
2,BPHL (UniProt Q86WA6),-0.028
3,CDK16 isoform 2 (UniProt Q00536),-0.11
4,CAMK2B (UniProt Q13554),-0.032
5,CCP110 (UniProt O43303),0.104
6,CAMLG (UniProt P49069),0.018
7,AUH (UniProt Q13825),0.129
8,CDCA8 (UniProt Q53HL2),-0.213
9,CDC42EP4 (UniProt Q9H3Q1),-0.098
10,CDK5RAP2 (UniProt Q96SN8),0.041
11,CDK5RAP3 isoform 4 (UniProt Q96JB5),0.022
12,CCDC32 isoform 2 (UniProt Q9BV29),-0.058
13,CCDC85B (UniProt Q15834),0.08
14,BCAR1 isoform 6 (UniProt P56945),-0.045
15,ATP6V1B1 (UniProt P15313),0.004
16,CANX isoform 2 (UniProt P27824),-0.005
17,CDK17 isoform 2 (UniProt Q00537),0.109
18,CDC123 (UniProt O75794),-0.038
19,BLM (UniProt P54132),-0.005
20,ATAD3B (UniProt Q5T9A4),-0.021
21,BAG4 (UniProt O95429),-0.023
22,CASC4 (UniProt Q6P4E1),0.039
